# Hits are enriched below; roughly 12% of the tested compounds scored in any of these assays.
# Pf growth 96h = inhibits malaria parasite growth, 96 h; P. falciparum luciferase reporter growth, 96 h; Potency, µM (series often up to 28.7 µM), for inactives: at the highest dose activity change, negative = inhibition, most hits filed as inhibitors; hit rate 6.9% among 320,000; note: % is set by controls: 0 for no effect and ±100 for the full control effect
#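 P. falciparum expressing integrated firefly luciferase, in erythrocytes at 2% hematocrit, 0.05% parasitemia, incubated with compounds 96 h at 37 C, 5% CO2. Growth inhibition read as loss of luminescence; two-generation exposure targets delayed-death apicoplast inhibitors.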
# HCV inh = blocks hepatitis C virus | Huh7.5.1 HCVcc-Cre infection, luciferase reporter, 44 h | Potency, µM (top dose mostly 41.8 µM), for inactives: at the top dose activity change, negative = inhibition, usual class: inhibitors | hit rate 3.4% among 340,000 | AID 651820; note: % is set by controls: 0 for no effect and ±100 for the full control effect
#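 Infectious HCV cell culture screen: compound-treated cells (1,000/well, pre-plated 4 h) are infected with HCVcc-Cre at roughly 0.5 moi and grown 44 h. Infection is quantified by luciferase signal after 15 min substrate incubation at room temperature.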
# Pf growth 48h = inhibits P. falciparum growth in the first generation, 48 h. P. falciparum luciferase growth in erythrocytes, 48 h. Potency, µM (highest dose often 28.7 µM), for the others: top-dose activity change, negative = inhibition, actives largely listed as inhibitors. hit rate 5.9% among 310,000; note: % is set by controls: 0 for no effect and ±100 for the full control effect
#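 First compound was added to culture medium, then infected red cells at 0.1% parasitemia and 2% hematocrit (final). After incubation at 37 C under 5% CO2, luciferase detection reagent was dispensed and light output recorded.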
# SARS PLP yeast = SARS-CoV PLP inhibition in yeast; S. cerevisiae expressing SARS-CoV PLpro, growth rescue; Potency, µM (highest dose often 32.9 µM), for the others: at the top dose activity, positive = growth rescue, usual class: activators; hit rate 0.19% among 330,000; calls by dose curve; note: 0% is about no effect; nearly all actives have a fitted effect of over 55% in size
# NS1 function inh = inhibitors of influenza NS1 protein function | hit rate 0.4% among 270,000 | Potency, µM (top dose mostly 46.1 µM), for inactives: at the top dose activity, positive = more growth | AID 2326; calls by dose curve; note: actives are rising curves; nearly all actives have a fitted effect of over 50% in size
#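 S. cerevisiae expressing influenza A NS1, grown in glucose, washed, then diluted 1:100 into pH 6.0 -URA galactose medium with 23 nl compound. Growth recovery read as OD600; NS1-free strain serves as control.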
# AMA1 RON2 block = disrupts binding of P. falciparum AMA1 to RON2 | AID 720542 | hit rate 0.2% among 360,000 | Potency, µM (highest dose often 58.2 µM), for the others: top-dose activity change, negative = inhibition, hits mostly inhibitors | AlphaScreen AMA1-biotinylated RON2 peptide binding;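 note: 0% = vehicle wells and -100% = peptide control; nearly all actives have a fitted effect of over 45% in size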
#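 AMA1 (3D7) with his tag at 25 nM final met compounds first, then biotinylated RON2 peptide at 25 nM; detection used donor plus acceptor beads, 10 µg/mL apiece, read by AlphaScreen after 30 min at room temperature.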
# * = called active by the depositor; ? = inconclusive; . = no result shown; [ ] = another dose, or the depositor's remark. Unless noted, calls come from the whole dose curve; as a rule, active = well fitted curve in the direction sought with a large enough effect; inconclusive = small, poorly fitted or top-dose-only effect, or another doubt; inactive = no such curve, though single readings can be large; an effect the other way counts as inactive or inconclusive. Potency is the fitted concentration of half-maximal effect.
SMILES,Pf growth 96h,HCV inh,Pf growth 48h,SARS PLP yeast,NS1 function inh,AMA1 RON2 block
COc1cccc(-c2cc(CC3(O)CCN(CCCc4ccccc4)CC3)on2)c1,?,4.0%,11.7µM*,7.1%,5.0%,-3.0%
O=c1[nH]cnc2c1ncn2C1OC(CO)CC1F (stereo not given),.,.,.,.,.,4.2%
Cc1nc([N+](=O)[O-])c(Sc2nc3ccccc3n2C)n1Cc1ccccc1,?,12.6µM*,?,-11.2%,2.1%,11.6%
CN(C(=O)c1cccc(S(=O)(=O)N2CCOCC2)c1)c1c(N)n(Cc2ccccc2)c(=O)[nH]c1=O,-1.9%,-2.2%,-7.1%,2.2%,.,0.0%
CCOC(=O)c1c(C)[nH]c(C)c1C(=O)COC(=O)/C=C/c1cccc(C(F)(F)F)c1,?,-6.0%,14.7µM*,-34.9%,4.4%,-6.1%
CCOc1ccc(C(c2c(NC(=O)c3ccco3)sc(C)c2C)N2CCOCC2)cc1 (stereo not given),13.1µM*,?,5.22µM*,-8.6%,.,8.7%
CCc1ccc(CN(C)C(=O)c2cc(S(=O)(=O)N3CCOCC3)ccc2N2CCCC2)cc1,?,-28.2%,11.7µM*,-0.4%,.,6.4%
COc1ccc2nc(C)cc(Nc3ccccc3O)c2c1,?,?,?,-2.6%,1.4%,13.3%
CC(OC(=O)/C=C/c1cccs1)C(=O)Nc1ccc(C(N)=O)cc1 (stereo not given),-2.3%,5.1%,-7.7%,-2.8%,.,?
COc1ccc(NC(=S)N(CCCN2CCOCC2)Cc2cn(C)c3ccccc23)cc1,?,?,?,-11.5%,15.1%,-22.6%
O=[N+]([O-])c1ccc(O)c([N+](=O)[O-])c1,.,?,.,.,.,-0.2%
Cc1cccc2c1NC(=O)C2(O)N1CCCC(C)C1 (stereo not given),-20.1%,9.9%,?,9.2%,13.7%,6.2%
CCCCOc1ccccc1C(=O)N(Cc1ccco1)C1CCS(=O)(=O)C1 (stereo not given),2.4%,16.7%,13.1%,5.4%,-3.7%,-1.3%
Cc1cc(C)n(-c2ccc(C(=O)Nc3cccc(S(=O)(=O)N(C)C)c3)cc2)n1,?,5.01µM*,-29.7%,8.4%,-9.5%,-29.9%
COc1ccc(-c2noc(N3CCCC(C(=O)Nc4ccc(C(C)=O)cc4)C3)n2)cc1 (stereo not given),?,?,?,-1.1%,-1.3%,9.6%
COc1ccc2c(c1OC)CN(C)CCc1cc3c(cc1C(=O)C2)OCO3,-11.0%,-2.7%,?,0.0%,0.7%,-13.2%
C[C@H]1CN=C(N(C)C)N1CC1CCCC1,?,?,-19.1%,-0.5%,.,16.5%
CC1=Nc2ccccc2/C1=C/c1c(O)[nH]c(=O)[nH]c1=O,2.08µM*,1.8%,3.4%,10.9%,24.1%,-17.0%
Clc1cccc2c1Sc1ccccc1CC2N1CCNCC1 (stereo not given),10.4µM*,10µM*,?,-41.8%,-75.2%,-15.6%
CNC1=C(N(C(C)=O)c2ccc(Br)cc2)C(=O)c2ccccc2C1=O,0.0294µM*,?,0.0415µM*,-12.9%,-38.6%,-0.9%
C=CCCN(C(CC(C)C)C(=O)OC)S(=O)(=O)c1ccccc1Br (stereo not given),11.7µM*,27.4%[8.37 µM],?,-5.7%,-3.3%,24.5%
COc1ccc(NC(=O)CSc2ccc(-c3sc(C)nc3C)nn2)cc1OC,13.1µM*,?,?,0.4%,-17.5%,2.5%
COC(=O)[C@@]12OC[C@]34[C@H]([C@@H](O)[C@@H]1O)[C@@]1(C)C(=O)C(O[C@@H]5OC(CO)[C@@H](O)[C@@H](O)[C@@H]5O)=C[C@@H](C)[C@@H]1C[C@H]3OC(=O)[C@H](OC(=O)/C=C(\C)C(C)(C)OC(C)=O)[C@@H]24 (stereo not given in full),4.65µM*,11.2µM*,2.62µM*,1.5%,.,24.3%
COc1ccc(C(=O)NC(=S)N2CCN(c3ccccc3O)CC2)cc1,.,-20.3%,.,?,.,76.4%[11.6 µM]
COc1ccc(N2CCSC2C(=O)NN)cc1 (stereo not given),9.28µM*,21.5%,26.9%,16.5%,8.8%,-6.1%
SMILES,Pf growth 96h,HCV inh,Pf growth 48h,SARS PLP yeast,NS1 function inh,AMA1 RON2 block
Cc1cc(N(C)C)c(C#N)c(NCc2ccccc2)n1,?,-8.8%,1.6%,-8.2%,-18.2%,19.4%
CC1(C(=O)NS(=O)(=O)C2CC2)CCCN(C(=O)/C=C/c2ccccc2)C1 (stereo not given),.,.,.,.,.,-4.8%
COc1ccc(CNC(=O)c2cccc(S(=O)(=O)N3CCN(c4ccc(F)cc4)CC3)c2)cc1,?,7.08µM*,?,4.5%,.,-27.8%
CCOc1cc2c(cc1OCC)CN(C(=O)c1cccc(S(=O)(=O)N3CCCC3)c1)CC2,10.4µM*,8.91µM*,?,0.5%,.,-9.9%
CC(=O)c1c(C)nc2ccccc2c1N,.,14.4%,12.7%,1.8%,-1.3%,-7.3%
Cc1cccc(-c2nc3ccc(C(=O)N4CCC5(CC4)OCCO5)cc3nc2-c2cccc(C)c2)c1,?,?,10.4µM*,-3.2%,-0.9%,-6.3%
COc1ccc(NC(=O)CN(C)S(=O)(=O)c2ccc3c(c2)CC(C)N3C(C)=O)cc1OC (stereo not given),-12.8%,-29.2%,-20.8%,-0.9%,7.0%,8.9%
CC(C)(C)c1ccc(-c2nc3[nH]c(=O)cc(NC(=O)c4ccco4)n3n2)cc1,4.15µM*,25.0%,10.4µM*,-2.2%,12.8%,7.6%
O=C(Nc1nnc([C@H]2C[C@H](O)[C@@H](CO)O2)s1)Nc1ccccc1Oc1ccccc1,.,.,.,.,.,4.3%
COc1cccc(CN(C(=O)Cc2c[nH]c3ccccc23)C(C(=O)NC2CCCCC2)c2ccc(C)o2)c1 (stereo not given),?,?,13.1µM*,-1.5%,29.9%,-7.1%[2.32 µM]
Cc1ccc(S(=O)(=O)N(C)C[C@@H]2Oc3ccc(NS(C)(=O)=O)cc3CC(=O)N([C@H](C)CO)C[C@@H]2C)cc1,.,2.82µM*,.,-1.4%,.,13.5%
CC(=O)c1ccc(N2CCN(C(=O)CCC(=O)Nc3ccc4nc(N5CCN(C)CC5)cc(C)c4c3)CC2)cc1,5.1%,8.91µM*,9.28µM*,0.2%,1.2%,-14.4%
CCc1ccccc1OCC(=O)Nc1cc(S(=O)(=O)N2CCOCC2)ccc1N1CCCCC1,1.04µM*,11.2µM*,2.94µM*,2.0%,.,-10.3%
COc1cccc(C(=O)Nc2ccc3c(cc2=O)[C@@H](NC(C)=O)CCc2cc(OC)c(OC)c(OC)c2-3)c1,?,31.6µM*,8.28µM*,0.3%,10.5%,2.5%
COc1cccc(N2CCN(C(=S)Nc3ccccc3OC)CC2)c1,9.28µM*,-5.8%,-14.1%,1.7%,13.9%,-4.0%
COc1ccc(-c2ccc(SCC(=O)NCc3ccco3)nn2)cc1OC,5.22µM*,-0.8%,13.9%,5.0%,7.7%,18.0%
CCN(CCNC(=O)C1CCN(S(C)(=O)=O)CC1)c1ccccc1,4.65µM*,2.1%,-2.0%,2.9%,-12.5%,0.2%
O=C(CCc1nnc2n(Cc3ccc(F)cc3)c(=O)c3ccccc3n12)NCCN1CCOCC1,?,13.2%,?,?,-16.7%,0.0%

# From PubChem BioAssay
